Assay results as given in PubChem BioAssay (Tox21).
Values without a mark were called inactive. Results filed as inconclusive are left out. Where a call stands in place of a potency, no number is given. Activity calls are given as the source filed them. Unless noted, calls come from the whole dose curve; as a rule, active = well fitted curve in the direction sought with a large enough effect in the repeat runs; inconclusive = weak or mixed curves; inactive = no such curve, though single readings can be large; an effect the other way counts as inactive or inconclusive.

What was measured:
[1] = qHTS assay to identify small molecule antagonists of the estrogen receptor alpha (ER-alpha) signaling pathway using the BG1 cell line in the presence of 0.1 nM 17-beta-estradiol - cell viability counter screen (AID 1259241); note: nearly all actives have a fitted effect of over 40% in size
Procedure, shortened: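 Cells were plated and left 24 hr, compounds in DMSO were pinned in, 17beta-estradiol was added to 0.1 nM final, and after 22 hr CellTiter-Fluor reagent was added for 30 min before fluorescence was read.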

[2] = qHTS assay to identify small molecule antagonists of the androgen receptor (AR) signaling pathway using the MDA cell line in the presence of 0.5 nM R1881 - cell viability counter screen (AID 1259242); note: nearly all actives have a fitted effect of over 45% in size
Procedure, shortened: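 R1881 at 0.5 nM final stimulated MDA-kb2 cells during 16 hr compound treatment at 37C. Cytotoxicity read: CellTiter-Fluor fluorescence after 30 min.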

[3] = qHTS assay to identify small molecule HDAC inhibitors (AID 1259364);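 note: wild-type HCT-116 cells with endogenous class I/II HDAC activity; top concentration of the series differs between compounds; nearly all actives have a fitted effect of over 45% in size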
Procedure, shortened: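 Relative class I and II HDAC activity is taken from the luminogenic signal in HCT-116 cells, with compound exposure 2 hr and reagent development 30 min at room temperature.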

[4] = qHTS assay to identify small molecule HDAC inhibitors - cell viability counter screen (AID 1259365); note: series mostly up to about 92 µM; nearly all actives have a fitted effect of over 50% in size
Procedure, shortened: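 Counter screen in wild-type HCT-116 cells: compounds dissolved in DMSO are pin-transferred onto overnight-plated cells and left 2hr at 37C. ATP-based CellTiter-Glo luminescence then measures viable cells.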

[5] = qHTS assay to identify small molecule agonists of the sonic hedgehog signaling (Shh) pathway - cell viability counter screen (AID 1259366); note: nearly all actives have a fitted effect of over 50% in size
Procedure, shortened: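 Cells are plated at 2,000 per well and left 4hr at 37C, 5% CO2 before compound addition. After 23hr of treatment, CellTiter-Fluor reagent is added for 1hr at 37C and fluorescence is measured.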

[6] = qHTS assay to identify small molecule antagonists of the sonic hedgehog signaling (Shh) pathway - cell viability counter screen (AID 1259367); note: nearly all actives have a fitted effect of over 55% in size
Procedure, shortened: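 After a 4 hr settling period, 3T3 Gli1-Luc cells were treated with DMSO-dissolved chemicals and conditioned medium, kept 24 hr at 37C in 5% CO2, and assayed for viability by CellTiter-Fluor fluorescence following 1 hr reagent incubation.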

[7] = qHTS assay to identify small molecule agonists of the sonic hedgehog signaling (Shh) pathway (AID 1259368; calls by dose curve;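 note: NIH/3T3-derived 3T3Gli1-Luc cells carrying a stable Gli1-driven firefly luciferase reporter; series mostly up to about 92 µM; nearly all actives have a fitted effect of over 15% in size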)
Procedure, shortened: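 Mouse fibroblast (NIH/3T3) reporter cells with stably integrated Gli1-Luc were treated 24 hr with compound; firefly luciferase luminescence served as the read-out.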

[8] = qHTS assay to identify small molecule antagonists of the sonic hedgehog signaling (Shh) pathway (AID 1259369; calls by dose curve; note: nearly all actives have a fitted effect of over 45% in size; note: potency is the fitted concentration of half-maximal effect)
Procedure, shortened: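 Conditioned medium drives Shh signalling in 3T3Gli1-Luc cells; compounds in DMSO co-applied, 24hr at 37 C, then luciferase luminescence.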

[9] = target: Estrogen receptor beta (Homo sapiens) (UniProt Q92731); assay: qHTS assay to identify small molecule agonists of the estrogen receptor beta (ER-beta) signaling pathway (AID 1259377; active = well fitted activation curve with a large enough effect in the signal ratio in the repeat runs, not every such curve was filed as active; the % refers to the signal ratio)
Procedure, shortened: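 Agonist mode cell assay in GripTite HEK293T cells expressing an ER-beta fusion that drives beta-lactamase from an Upstream Activator Sequence; 16 hr compound exposure at 37C, then 2 h LiveBLAzer B/G FRET substrate at room temperature, fluorescence read-out.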

[10] = target: Estrogen receptor beta (Homo sapiens) (UniProt Q92731); assay: qHTS assay to identify small molecule antagonists of the estrogen receptor beta (ER-beta) signaling pathway (AID 1259378; active = well fitted inhibition curve with a large enough effect in the signal ratio in the repeat runs, not every such curve was filed as active; the % refers to the signal ratio; note: potency is the fitted concentration of half-maximal effect)
Procedure, shortened: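 ER-beta-UAS-bla HEK293T (GripTite) cells in 2% charcoal-stripped FBS medium were preincubated 6 hr at 37C, dosed with compound, then stimulated with 1 nM E2 (final) for 16 hr; beta-lactamase reporter read by B/G FRET fluorescence after 2 hr substrate loading.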

[11] = qHTS assay to identify small molecule agonists of the androgen receptor (AR) signaling pathway in the presence of an antagonist - cell viability counter screen (AID 1259379);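 note: MDA-kb2 human breast cancer cells carrying an MMTV luciferase reporter; series mostly up to about 92 µM; nearly all actives have a fitted effect of over 25% in size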
Procedure, shortened: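 A CellTiter-Fluor read-out measured viability of MDA-kb2 reporter cells (MMTV promoter with AR and GR response elements). Treatment: nilutamide 3.0uM final with compounds at 15 concentrations, 16 hr, 37C, 0% CO2.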

[12] = qHTS assay to identify small molecule agonists of the estrogen receptor beta (ER-beta) signaling pathway - cell viability counter screen (AID 1259380); note: nearly all actives have a fitted effect of over 30% in size; note: potency is the fitted concentration of half-maximal effect
Procedure, shortened: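 Cells used were ER-beta-UAS-bla HEK293T in medium with 2% charcoal-stripped FBS. They were treated for 16 hr at 37C. Viability came from CellTiter-Glo luminescence.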

[13] = qHTS assay to identify small molecule antagonists of the estrogen receptor beta (ER-beta) signaling pathway - cell viability counter screen (AID 1259382); note: nearly all actives have a fitted effect of over 55% in size; note: potency is the fitted concentration of half-maximal effect
Procedure, shortened: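 Agonist-stimulated (1nM E2) ER-beta-UAS-bla HEK293T cells are incubated with library compounds for 16 hr at 37C. Cell viability is then assessed in the reporter-assay wells by adding CellTiter-Glo and reading luminescence after 30 min.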

[14] = qHTS assay to identify small molecule agonists or antagonists of the thyroid stimulating hormone receptor (TSHR) signaling pathway - wild type cell line counter screen (AID 1259384; calls by dose curve)
Procedure, shortened: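 Wild-type HEK293 cells were plated 18 h at 37 C/5% CO2, pin-dosed with compound plus Ro20-1724 medium, held 30 min at room temperature, then given cAMP-d2 and anti-cAMP-cryptate; fluorescence was read after 1 h. Fifteen concentrations, triplicate.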

[15] = target: Thyrotropin receptor (Homo sapiens) (UniProt P16473); assay: qHTS assay to identify small molecule antagonists of the thyroid stimulating hormone receptor (TSHR) signaling pathway (AID 1259385; calls by dose curve; note: nearly all actives have a fitted effect of over 20% in size; note: potency is the fitted concentration of half-maximal effect)
Procedure, shortened: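 TSHR-HEK293 cells were plated and held 18 h at 37C/5% CO2, then given compound plus Ro20-1724 and stimulated with TSH at 1.5 ng/mL final. After 30 min at room temperature, cAMP was detected with cAMP-d2/anti-cAMP-cryptate (1 h) by fluorescence.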

[16] = qHTS assay to identify small molecule phospholipidosis (PLD) inducers (AID 1259344; active = well fitted curve in the direction sought with a large enough effect; an effect the other way counts as inactive or inconclusive)
Procedure, shortened: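 HepG2 cells grown on collagen I take up LipidTOX Red while exposed to compound for 24 h; after fixation they are imaged at 20x and pit metrics are extracted.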

[17] = target: Estrogen receptor (Homo sapiens) (UniProt P03372); assay: qHTS assay to identify small molecule agonists of the estrogen receptor alpha (ER-alpha) signaling pathway in the presence of an antagonist (AID 1259383; calls by dose curve; note: top concentration of the series differs between compounds; nearly all actives have a fitted effect of over 15% in size)
Procedure, shortened: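 Using VM7Luc4E2 cells seeded 24hr before treatment, antagonist ICI-182,780 (10.0nM final) was added, followed by compounds at 15 concentrations. Plates incubated 22hr; ONE-Glo luminescence quantified reporter activity.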

[18] = target: Androgen receptor (Homo sapiens) (UniProt P10275); assay: qHTS assay to identify small molecule agonists of the androgen receptor (AR) signaling pathway in the presence of an antagonist (AID 1259381; calls by dose curve; note: nearly all actives have a fitted effect of over 15% in size)
Procedure, shortened: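 Using human MDA-kb2 cells with an MMTV promoter–luciferase construct (AR and GR response elements), agonist activity is scored under 3.0uM nilutamide (final) co-treatment; 16hr incubation, 37C, luminescence readout via ONE-Glo.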

Sequence of Estrogen receptor (Homo sapiens) (P03372 whole entry, looked up): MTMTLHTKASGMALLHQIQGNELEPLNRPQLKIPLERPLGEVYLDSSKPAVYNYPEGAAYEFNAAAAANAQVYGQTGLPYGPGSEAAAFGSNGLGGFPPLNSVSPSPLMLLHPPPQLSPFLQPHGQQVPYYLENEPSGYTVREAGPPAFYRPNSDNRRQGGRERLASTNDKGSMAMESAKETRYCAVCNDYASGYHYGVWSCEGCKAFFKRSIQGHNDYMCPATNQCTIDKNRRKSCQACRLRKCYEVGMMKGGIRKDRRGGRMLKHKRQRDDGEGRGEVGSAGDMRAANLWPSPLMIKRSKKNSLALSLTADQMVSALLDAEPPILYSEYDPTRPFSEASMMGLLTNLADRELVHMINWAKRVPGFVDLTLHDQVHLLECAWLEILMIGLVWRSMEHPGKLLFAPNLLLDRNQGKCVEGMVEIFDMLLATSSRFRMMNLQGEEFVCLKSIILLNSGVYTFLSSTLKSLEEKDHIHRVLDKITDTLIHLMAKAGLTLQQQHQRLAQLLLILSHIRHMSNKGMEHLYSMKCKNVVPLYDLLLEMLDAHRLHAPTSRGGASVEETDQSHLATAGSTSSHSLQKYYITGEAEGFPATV
Sequence of Thyrotropin receptor (Homo sapiens) (P16473 whole entry, looked up): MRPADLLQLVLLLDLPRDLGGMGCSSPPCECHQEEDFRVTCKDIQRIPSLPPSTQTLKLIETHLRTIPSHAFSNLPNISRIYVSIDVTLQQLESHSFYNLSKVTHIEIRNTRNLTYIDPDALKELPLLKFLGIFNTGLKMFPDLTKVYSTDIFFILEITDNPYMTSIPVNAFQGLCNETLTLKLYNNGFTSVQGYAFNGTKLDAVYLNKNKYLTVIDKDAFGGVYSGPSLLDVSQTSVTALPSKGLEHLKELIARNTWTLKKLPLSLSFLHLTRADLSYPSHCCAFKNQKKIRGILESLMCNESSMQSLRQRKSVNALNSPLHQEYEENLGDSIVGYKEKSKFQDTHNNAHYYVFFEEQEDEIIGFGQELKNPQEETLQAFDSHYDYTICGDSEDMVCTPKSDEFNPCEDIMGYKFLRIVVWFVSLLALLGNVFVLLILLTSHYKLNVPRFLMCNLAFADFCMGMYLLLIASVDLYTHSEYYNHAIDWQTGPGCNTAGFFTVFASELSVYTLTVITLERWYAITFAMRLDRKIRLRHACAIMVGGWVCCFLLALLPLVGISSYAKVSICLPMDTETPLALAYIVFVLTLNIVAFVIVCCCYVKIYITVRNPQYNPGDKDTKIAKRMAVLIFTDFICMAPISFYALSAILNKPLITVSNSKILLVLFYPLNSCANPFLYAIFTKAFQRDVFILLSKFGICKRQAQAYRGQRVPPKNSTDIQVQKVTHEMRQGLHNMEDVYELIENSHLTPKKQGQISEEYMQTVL
Sequence of Estrogen receptor beta (Homo sapiens) (Q92731 whole entry, looked up, the tested form may be a part): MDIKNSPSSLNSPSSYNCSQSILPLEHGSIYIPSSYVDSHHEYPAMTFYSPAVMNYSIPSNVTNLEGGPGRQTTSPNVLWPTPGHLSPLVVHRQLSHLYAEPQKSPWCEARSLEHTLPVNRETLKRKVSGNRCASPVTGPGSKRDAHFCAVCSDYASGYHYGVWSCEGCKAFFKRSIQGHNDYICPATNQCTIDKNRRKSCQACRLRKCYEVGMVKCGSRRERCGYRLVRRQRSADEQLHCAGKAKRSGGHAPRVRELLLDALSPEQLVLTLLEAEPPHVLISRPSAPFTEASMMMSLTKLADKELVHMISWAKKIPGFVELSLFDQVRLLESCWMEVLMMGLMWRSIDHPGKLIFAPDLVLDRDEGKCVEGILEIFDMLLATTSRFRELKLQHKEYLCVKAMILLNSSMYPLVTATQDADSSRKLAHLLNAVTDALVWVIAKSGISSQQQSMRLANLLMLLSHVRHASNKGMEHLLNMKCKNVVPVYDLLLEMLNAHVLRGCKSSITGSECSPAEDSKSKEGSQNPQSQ
Sequence of Androgen receptor (Homo sapiens) (P10275 whole entry, looked up): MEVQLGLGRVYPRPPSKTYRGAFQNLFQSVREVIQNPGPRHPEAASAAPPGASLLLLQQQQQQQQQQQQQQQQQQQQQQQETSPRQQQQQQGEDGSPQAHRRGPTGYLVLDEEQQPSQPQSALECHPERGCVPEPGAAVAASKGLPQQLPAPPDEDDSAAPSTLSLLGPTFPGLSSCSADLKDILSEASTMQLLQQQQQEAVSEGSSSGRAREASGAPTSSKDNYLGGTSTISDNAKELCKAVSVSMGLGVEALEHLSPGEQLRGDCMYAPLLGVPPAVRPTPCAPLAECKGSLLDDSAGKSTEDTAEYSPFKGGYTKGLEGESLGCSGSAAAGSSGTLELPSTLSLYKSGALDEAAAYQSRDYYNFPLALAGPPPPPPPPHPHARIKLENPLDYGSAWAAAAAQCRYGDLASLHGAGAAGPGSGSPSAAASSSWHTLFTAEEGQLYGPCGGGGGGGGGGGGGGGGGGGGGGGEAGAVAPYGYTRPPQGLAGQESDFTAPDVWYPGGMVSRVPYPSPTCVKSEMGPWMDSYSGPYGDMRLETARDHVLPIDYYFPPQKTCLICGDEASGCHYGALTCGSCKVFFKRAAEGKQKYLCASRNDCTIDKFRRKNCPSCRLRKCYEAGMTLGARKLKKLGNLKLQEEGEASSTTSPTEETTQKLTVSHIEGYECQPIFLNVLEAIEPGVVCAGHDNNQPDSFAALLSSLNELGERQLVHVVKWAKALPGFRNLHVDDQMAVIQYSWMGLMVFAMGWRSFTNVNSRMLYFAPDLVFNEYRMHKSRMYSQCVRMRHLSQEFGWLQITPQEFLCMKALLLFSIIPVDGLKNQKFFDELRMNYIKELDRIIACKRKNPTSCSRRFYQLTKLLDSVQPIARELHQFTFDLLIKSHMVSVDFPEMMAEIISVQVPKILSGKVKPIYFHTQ

Row | SMILES | Potency [1] | Potency [2] | Potency [3] | outcome [4] | Potency [5] | Potency [6] | outcome [7] | Potency [8] | Potency [9] | Potency [10] | Potency [11] | Potency [12] | Potency [13] | Potency [14] | Potency [15] | Potency [16] | Potency [17] | Potency [18]
1 | CC(C)CCCCCCOC(=O)c1ccc(C(=O)OCCCCCCC(C)C)c(C(=O)OCCCCCCC(C)C)c1 | inactive | inactive | inactive | inactive | inactive | inactive | inactive | inactive | inactive | inactive | inactive | inactive | inactive | inactive | inactive |  |  | 
2 | CC1(C)CCC(C)(C)c2cc(NC(=O)c3ccc(C(=O)O)cc3)ccc21 | inactive | inactive | inactive | inactive |  |  | inactive | inactive | inactive | 18.8 µM (active) | inactive |  | inactive | inactive | inactive | inactive |  | 
3 | Cc1ccc(C(N)=O)cc1N | inactive | inactive | inactive | inactive | inactive |  | inactive | inactive | inactive | inactive | inactive | inactive | inactive | inactive | inactive |  | inactive | 
4 | Nc1nc(CC(=O)O)cs1 | inactive | inactive | inactive | inactive | inactive | inactive | inactive | inactive | inactive |  | inactive |  |  |  | inactive |  |  | 
5 | C=CC(C)(CCC=C(C)C)OC(=O)c1ccccc1 (stereo not given) | inactive | inactive | inactive | inactive | inactive | inactive | inactive | inactive |  |  | inactive | inactive | inactive | inactive |  |  |  | 
6 | CC(=O)c1c(C)c([N+](=O)[O-])c(C(C)(C)C)c([N+](=O)[O-])c1C | inactive | inactive | inactive | inactive | inactive | inactive | inactive | inactive |  |  | inactive | inactive | inactive | inactive | inactive |  |  | 
7 | CCN(CC)C(C)=O | inactive | inactive | inactive | inactive | inactive | inactive | inactive | inactive | inactive | inactive | inactive | inactive | inactive |  | inactive |  |  | 
8 | CN(C)CC/C=C1\c2ccccc2COc2ccccc21 | inactive | inactive | inactive | inactive |  | inactive | inactive |  |  |  | inactive | 26.6 µM (active) |  | inactive | 29.8 µM (active) | inactive |  | inactive
9 | O=C(Cl)c1c(Cl)cccc1Cl | inactive | inactive | inactive | inactive | inactive | inactive | inactive | inactive |  |  | inactive | inactive | inactive | inactive |  |  | inactive | 
10 | Cc1ncsc1CCO | inactive | inactive | inactive | inactive | inactive |  | inactive | inactive | inactive | inactive | inactive |  | inactive | inactive |  |  | inactive | 
11 | C=C(C)C(=O)OCCN(C)C | inactive | inactive | inactive | inactive | inactive | inactive | inactive | inactive | inactive | inactive | inactive |  | inactive |  |  |  |  | 
12 | C[C@@H](C1=C(CCN(C)C)Cc2ccccc21)c1ccccn1 | inactive | inactive | inactive | inactive |  | inactive | inactive |  |  |  | inactive |  | inactive | inactive | inactive | inactive |  | 
13 | CN1CCC(=C2c3ccccc3CCc3sccc32)CC1 | inactive | inactive | inactive | inactive | inactive | inactive | inactive | 2.98 µM (active) | inactive |  |  | 26.6 µM (active) | 21.1 µM (active) |  | inactive |  | inactive | 
14 | CCCCCC(CO)CCC (stereo not given) | inactive | inactive | inactive | inactive | inactive |  | inactive | inactive | inactive | inactive | inactive |  | inactive | inactive |  |  |  | 
15 | CCCCOCCOCCOCCOCCO | inactive | inactive | inactive | inactive | inactive | inactive | inactive | inactive | inactive | inactive | inactive |  | inactive | inactive | inactive |  | inactive | 
16 | NCc1ccccc1 | inactive | inactive | inactive | inactive | inactive | inactive | inactive | inactive | inactive | inactive | inactive | inactive | inactive | inactive |  |  |  | 
17 | C1=Cc2ccccc2C1 | inactive | inactive | inactive | inactive | inactive | inactive | inactive | inactive |  |  | inactive | inactive | inactive |  |  |  | inactive | 
18 | CCC(=O)OC(C)(C)C1CC=C(C)CC1 (stereo not given) | inactive | inactive | inactive | inactive | inactive | inactive | inactive | inactive | inactive | inactive | inactive | inactive | inactive | inactive |  |  | inactive | 
